BRCA1 expr up – increases BRCA1 expression; MCF7-BRCA1-FFLuc reporter, luminescence, 48 h; response scale: scaled: vehicle 0%, 10 µM genistein 100%; Potency, µM (top dose mostly 46.1 µM), without a hit: at the top dose activation, most hits filed as activators; 1.1% of 380,000 active; AID 624202; further: potency means the concentration at half of the fitted maximal effect; nearly all actives have a fitted effect of over 80% in size
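48 h compound treatment of MCF7-BRCA1-FFLuc cells (phenol-red free MEM, 37 °C), then 15 min with luciferase substrate and luminescence imaging.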
p53 reactivation – re-activators of mutant p53 | Potency, µM (top dose mostly 92.2 µM), for inactives: at the highest dose activity change, positive = activation, most hits filed as activators | 0.063% of 320,000 active | H1299 p53-A138V BP100-luciferase reporter, luminescence, 24 h; further: potency means the concentration at half of the fitted maximal effect; % of control where 0% means no effect; nearly all actives have a fitted effect of over 45% in size
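p53-null H1299 cells stably carrying temperature-sensitive p53-A138V and a BP100-luciferase reporter were pinned with compounds (4-point, 1:5 series) and held 24 hrs at 37 deg C. Luminescence was read 10 min after detection reagent.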
Gal4-VP16 FLuc – inhibits Gal4-VP16 luciferase reporter, ROR gamma counter-screen. Drosophila S2 Gal4-VP16 UAS-luciferase, luminescence, 20 h. Potency, µM (highest dose often 53.6 µM), for inactives: at the highest dose activity, negative = inhibition, most hits filed as inhibitors. 3.5% of 310,000 active. AID 2546;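 further: Gal4-VP16 expression switched on by copper sulfate through the metallothionein promoter; potency means the concentration at half of the fitted maximal effect; on the % scale 0 is the no-effect control and ±100 the full control effect; nearly all actives have a fitted effect of over 50% in size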
Giardia kill – Giardia lamblia killing | Giardia lamblia trophozoite viability | activity change, % at 7.66 µM, hits read low | 0.15% of 340,000 active; in the data active means activity change below about -80%; inconclusive means between about -30% and that limit;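 further: parasites exposed to compound for two days anaerobically before the ATP read; on the % scale 0 is the no-effect control and ±100 the full control effect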
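Killing of trophozoites was scored by loss of ATP luminescence after a 48 hrs anaerobic exposure to compounds at 37 deg C, using 100 cells per well.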
RORgamma inh – blocks mouse ROR gamma transcriptional activity; P51450; Drosophila S2 Gal4-RORgamma UAS-luciferase reporter, 20 h; Potency, µM (series often up to 53.6 µM), without a hit: at the top dose activity change, negative = inhibition, actives largely listed as inhibitors; 5.4% of 310,000 active; AID 2551; further: potency means the concentration at half of the fitted maximal effect; on the % scale 0 is the no-effect control and ±100 the full control effect; nearly all actives have a fitted effect of over 60% in size
Target sequence (P51450 whole entry, looked up, the tested form may be a part): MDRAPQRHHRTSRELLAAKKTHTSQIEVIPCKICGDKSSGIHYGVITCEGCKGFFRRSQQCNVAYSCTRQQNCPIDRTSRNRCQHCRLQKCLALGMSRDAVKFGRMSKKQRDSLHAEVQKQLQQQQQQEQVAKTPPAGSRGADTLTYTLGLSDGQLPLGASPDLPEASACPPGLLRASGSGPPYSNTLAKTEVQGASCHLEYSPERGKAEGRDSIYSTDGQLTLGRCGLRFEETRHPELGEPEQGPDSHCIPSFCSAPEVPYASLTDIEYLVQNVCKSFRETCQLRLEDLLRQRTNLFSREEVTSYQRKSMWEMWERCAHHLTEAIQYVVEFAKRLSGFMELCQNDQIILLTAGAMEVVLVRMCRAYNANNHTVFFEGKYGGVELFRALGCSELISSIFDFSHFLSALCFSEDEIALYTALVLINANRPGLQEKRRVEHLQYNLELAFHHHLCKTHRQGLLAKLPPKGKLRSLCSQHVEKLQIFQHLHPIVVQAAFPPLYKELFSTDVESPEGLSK
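Luminescence from a UAS-regulated Photinus luciferase reporter in stably transfected Drosophila Schneider cells is measured; decreased signal marks ROR gamma inhibition. Fusion expression is induced by 700 uM copper sulfate for 20 hr.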
ELG1 DNA repair – blocks ELG1-dependent DNA repair in HEK293T cells; HEK293T ELG1-luciferase reporter, luminescence, 16 h; DNA damage induced by 5-fluorouridine; Potency, µM (top dose mostly 46.1 µM), inactives show at the top dose activity change, negative = inhibition, actives largely listed as inhibitors; 2.3% of 330,000 active; AID 504467; further: potency means the concentration at half of the fitted maximal effect; on the % scale 0 is the no-effect control and ±100 the full control effect; nearly all actives have a fitted effect of over 55% in size
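HEK293T cells expressing luciferase-tagged ELG1 (2,000/well) received 5-Fluorouridine plus compound or DMSO for 16 hr at 37 °C. Luciferase was read by ONE-Glo luminescence after 30 min at room temperature.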
* hit, by the source's call; ? = inconclusive; / = no result given; [ ] = another dose, or the depositor's remark. The list is not random: actives were taken first. Their share in the collection is about 7.6%. Unless noted, the call rests on the fitted dose curve; in most records, active means well fitted curve in the direction sought with a large enough effect; inconclusive means small, poorly fitted or top-dose-only effect, or another doubt; inactive means no such curve, though single readings can be large; an effect the other way counts as inactive or inconclusive.

SMILES | BRCA1 expr up | p53 reactivation | Gal4-VP16 FLuc | Giardia kill | RORgamma inh | ELG1 DNA repair
Nc1ccc(C(=O)N/N=C2\CCCc3c2[nH]c2ccccc32)cc1 | 19% | 7% | ? | 7 | ? | 17%
S=C(NCCc1ccccc1)N1CCN(C(c2ccccc2)c2ccccc2)CC1 | -27% | 1% | ? | 28 | 10µM* | -15%
CC(C)C[C@H](NC(=O)c1[nH]cnc1C(=O)Nc1ccc(CNC(=O)OC(C)(C)C)cc1)C(=O)OCc1ccccc1 | -50% | -7% | ? | -20 | 5.6µM* | ?
Cc1cccc(C)c1NC(=O)CNC(=O)c1ccc(COc2ccccc2)cc1 | 22% | 16% | / | 7 | / | 28%
S=c1[nH]nc(-c2ccc(Br)cc2)n1-c1ccc2c(c1)OCCO2 | -1% | 1% | -29% | -11 | 0.4µM* | 0%
Cc1ccccc1CNC(=O)C1CCC(=O)N(Cc2cccc(F)c2)C1 (configuration not stated) | 5% | 3% | 1% | -12 | -1% | 1%
OCCCNC(=S)Nc1ccc2nc(-c3ccccn3)c(-c3ccccn3)nc2c1 | -1% | 0% | 1% | 2 | 40% | 12%
Cc1nc2ccc(Cl)cc2nc(C)/c1=N\O | 40% | ? | 8% | -1 | ? | ?
COc1cccc(C(=O)COc2ccc3c(C)c(Cc4ccccc4)c(=O)oc3c2)c1 | 8% | -6% | -4% | -3 | 36% | -27%
Brc1cccc(-c2nc3c4ccccc4ccn3c2Cc2ccccc2)c1 | -25% | / | / | / | / | /
CCC1CCCCN1S(=O)(=O)c1ccc(C(=O)Nc2nnc(-c3cccs3)o2)cc1 (configuration not stated) | -73% | 28% | 0.32µM* | ? | 0.32µM* | ?
Cc1ccc(C(C)C)c(OCC(=O)N/N=C/c2cccn2C)c1 | -25% | 1% | ? | 21 | ? | 18µM*
COc1ccc(NC(=O)c2cc(OC)c(OC)c(OC)c2)cc1S(=O)(=O)N1CCCCC1 | -41% | -5% | 0% | 2 | 24% | -14%
COCCNC(=S)Nc1ccccn1 | -16% | -2% | ? | 2 | 18µM* | 2%
CN(Cc1ccccc1)C(=O)c1[nH]cnc1C(=O)N[C@@H](Cc1ccccc1)C(=O)OCc1ccccc1 | -2% | -2% | 10µM* | -3 | 10µM* | 12%
COc1ccc(/C=N/NC(=O)c2ccc(F)cc2)cc1CN1CCc2cc(OC)c(OC)cc2C1C (configuration not stated) | 0% | 12% | -14% | 1 | 5% | 21µM*
CCCN1CNC(=S)N(c2ccc(C)cc2C)C1 | 11% | 0% | ? | 3 | 4µM* | 1%
COC(=O)CCCC1=CC2=CC(=O)C(C)(O)C(=O)C2=CO1 (configuration not stated) | / | / | -14% | / | 15% | /
FC(F)(F)c1nc2ccccc2nc1N/N=C\c1ccccc1 | -20% | -4% | 13µM* | -3 | 3.5µM* | 26%
O=C(CCCC(=O)Nc1cccc(Br)c1)N/N=C/c1cc([N+](=O)[O-])ccc1O | -53% | 0% | 10µM* | 1 | ? | 15µM*
Cc1ccc(C(=O)NC(=S)Nc2ccc(NC(=O)c3cccc(Cl)c3)cc2)cc1 | -54% | -9% | 10µM* | -12 | ? | 15%
O=C1C=CC(=O)C(CNc2ccc(C(=O)OCc3ccccc3)cc2)=C1 | -80% | / | / | 21 | / | /
Cc1ccc(C(=O)NC(=S)Nc2ccc(S(=O)(=O)N3CCN(C)CC3)cc2)cc1 | -33% | 2% | -7% | -6 | 11µM* | -5%
O=C(Nc1cccc(O)c1)C(=O)Nc1ccccn1 | -11% | -3% | -3% | ? | 27% | ?
Cc1ccc(C(=O)Nc2nc(-c3ccc4c(c3)OCCO4)cs2)o1 | 8.9µM* | / | / | / | / | /
O=C(NCCN1CCC(n2c(=O)[nH]c3ccccc32)CC1)c1cccc2c1-c1ccccc1C2=O | 4% | / | / | / | / | /
CCCCC(=O)NC(=S)Nc1ccccc1C(=O)Nc1ccccc1 | -1% | 1% | -1% | 3 | -29% | -13%

Compound activity as filed in PubChem BioAssay.
